Measured values reported in PubChem BioAssay (EPA / NIEHS).
Records with an inconclusive call do not appear. The source made the active and inactive calls. Rule for the calls, unless noted: active = hit-call score of the fitted dose curve at least 0.9, where 1 is the maximum; inconclusive = response in the unintended direction; inactive = score below 0.9.

Legend:
[1] = biological target: Nucleoli Translocation, AR (gene 367) (UniProt P10275); assay: UPITT_HCI_U2OS_AR_TIF2_Nucleoli_Antagonist: University of Pittsburgh U2OS Androgen Receptor-Transcriptional Intermediary Factor 2 (AR-TIF2) Antagonism High Content Imaging Assay for Nucleoli Translocation (AID 2283997)
Sequence of Nucleoli Translocation, AR (gene 367) (P10275 whole entry, looked up, the tested form may be a part): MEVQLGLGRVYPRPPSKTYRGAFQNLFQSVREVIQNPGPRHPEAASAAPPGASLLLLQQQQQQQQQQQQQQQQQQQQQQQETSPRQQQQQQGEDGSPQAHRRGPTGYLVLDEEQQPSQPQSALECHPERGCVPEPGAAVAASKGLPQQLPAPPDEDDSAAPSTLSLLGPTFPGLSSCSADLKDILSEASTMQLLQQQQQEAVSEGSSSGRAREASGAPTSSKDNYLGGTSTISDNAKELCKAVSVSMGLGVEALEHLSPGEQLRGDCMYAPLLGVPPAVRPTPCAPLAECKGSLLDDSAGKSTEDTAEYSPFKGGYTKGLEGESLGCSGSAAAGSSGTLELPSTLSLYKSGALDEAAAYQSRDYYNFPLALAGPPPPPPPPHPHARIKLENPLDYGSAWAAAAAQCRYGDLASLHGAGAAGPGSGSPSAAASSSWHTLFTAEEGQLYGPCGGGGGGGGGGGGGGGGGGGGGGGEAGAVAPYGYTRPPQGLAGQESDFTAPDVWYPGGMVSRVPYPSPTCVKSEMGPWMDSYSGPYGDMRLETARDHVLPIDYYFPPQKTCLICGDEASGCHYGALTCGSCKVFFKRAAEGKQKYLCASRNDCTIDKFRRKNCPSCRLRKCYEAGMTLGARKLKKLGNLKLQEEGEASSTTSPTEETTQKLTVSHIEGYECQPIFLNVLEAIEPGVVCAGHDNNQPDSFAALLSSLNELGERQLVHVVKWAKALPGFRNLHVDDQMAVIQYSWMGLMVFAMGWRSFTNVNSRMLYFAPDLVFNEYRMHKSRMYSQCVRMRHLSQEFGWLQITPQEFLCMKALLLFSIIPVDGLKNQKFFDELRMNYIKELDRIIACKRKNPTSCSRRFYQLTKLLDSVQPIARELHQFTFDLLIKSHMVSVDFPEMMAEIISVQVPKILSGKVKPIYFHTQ
Method in brief: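 An antagonist-mode imaging screen: engineered U2OS (AR-RFP, TIF2-GFP) exposed to 20 uM compound, 0.2% DMSO. Activity reflects nucleolar red fluorescence change relative to DHT baseline.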

[2] = biological target: Nucleoli Translocation, AR (gene 367) (UniProt P10275); assay: UPITT_HCI_U2OS_AR_TIF2_Nucleoli_Agonist: University of Pittsburgh U2OS Androgen Receptor-Transcriptional Intermediary Factor 2 (AR-TIF2) Agonism High Content Imaging Assay for Nucleoli Translocation (AID 2283998)
Method in brief: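 Cells express human AR fused to red fluorescent protein and TIF2 fused to GFP. Red fluorescence in the nucleolar region was quantified by high-content imaging and fitted as gain-of-signal against a DMSO baseline. Compounds were tested at 0.195 to 50 uM final (0.5% DMSO).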

[3] = biological target: Ratio of Nucleoli Translocation and Cytoplasm, AR (gene 367) (UniProt P10275); assay: UPITT_HCI_U2OS_AR_TIF2_Nucleoli_Cytoplasm_Ratio_Antagonist: University of Pittsburgh U2OS Androgen Receptor-Transcriptional Intermediary Factor 2 (AR-TIF2) Antagonism High Content Imaging Assay for Ratio of Nucleoli Translocation and Cytoplasm (AID 2283999);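 note: antagonists lower the DHT-driven ratio of nucleolar to cytoplasmic red signal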
Sequence of Ratio of Nucleoli Translocation and Cytoplasm, AR (gene 367) (P10275 whole entry, looked up): as the sequence (P10275 whole entry, looked up, the tested form may be a part) above
Method in brief: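 High-content imaging of red fluorescence ratio, nucleoli versus cytoplasm, in U2OS expressing AR-RFP and TIF2-GFP, fitted relative to DHT. Compounds tested once at 20 uM final, then 0.195 to 50 uM final in serial dilution.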

DIO1 (gene 1733) = assay: CCTE_GLTED_hDIO1: CCTE's human Deiodinase 1 (DIO1) Inhibition Assay, Great Lakes Toxicology and Ecology Division (GLTED) Lab (AID 2283987);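 note: isolated human DIO1 enzyme in a cell-free setup rather than cells; enzyme activity read as free iodide liberated from substrate via Sandell-Kolthoff colorimetry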
Method in brief: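 Cell-free human DIO1 enzyme was incubated with test chemical for 3 h, and iodide released from substrate was measured by Sandell-Kolthoff absorbance. Loss of signal versus DMSO baseline indicated inhibition; plates were run in triplicate.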

[4] = CCTE_Harrill_HTTr_Viability_PRF_DMEM_24hr: (Pilot) CCTE's 24-hour Cell Viability Assessment for the High-Throughput Transcriptomics (HTTr) Platform, in MCF-7 cells cultured in phenol red-free DMEM + 10% charcoal-stripped fetal bovine serum, Harrill Lab (AID 2283980; active = hit-call score of the fitted dose curve at least 0.9, where 1 is the maximum; inactive = score below 0.9)
Method in brief: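 Propidium iodide exclusion imaged at 24 h after dosing scores viability; cells were MCF-7 grown in phenol red-free DMEM plus 10% charcoal-stripped serum, tested in eight concentrations, fitted in both directions against DMSO.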

[5] = CCTE_Harrill_HTTr_Apoptosis_DMEM_6hr: (Pilot) CCTE's 6-hour Apoptosis Assessment for the High-Throughput Transcriptomics (HTTr) Platform, in MCF-7 cells cultured in DMEM + 10% fetal bovine serum, Harrill Lab (AID 2283981; active = hit-call score of the fitted dose curve at least 0.9, where 1 is the maximum; inactive = score below 0.9)
Method in brief: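 MCF-7 cells grown in DMEM + 10% FBS were exposed for 6 hours to an eight-point dilution series. CellEvent Caspase 3/7 Green signal was imaged; activity fitted bidirectionally against DMSO.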

[6] = CCTE_Harrill_HTTr_Apoptosis_DMEM_12hr: (Pilot) CCTE's 12-hour Apoptosis Assessment for the High-Throughput Transcriptomics (HTTr) Platform, in MCF-7 cells cultured in DMEM + 10% fetal bovine serum, Harrill Lab (AID 2283982; active = hit-call score of the fitted dose curve at least 0.9, where 1 is the maximum; inactive = score below 0.9)
Method in brief: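 Caspase-3/7 activity was measured by high-content imaging (CellEvent Caspase 3/7 Green) after a 12-hour exposure of MCF-7 cells grown in DMEM with 10% FBS. Eight-point concentration series, fitted bidirectionally against vehicle.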

[7] = CCTE_Harrill_HTTr_Apoptosis_DMEM_24hr: (Pilot) CCTE's 24-hour Apoptosis Assessment for the High-Throughput Transcriptomics (HTTr) Platform, in MCF-7 cells cultured in DMEM + 10% fetal bovine serum, Harrill Lab (AID 2283983; active = hit-call score of the fitted dose curve at least 0.9, where 1 is the maximum; inactive = score below 0.9)
Method in brief: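 Caspase-3/7 activity read by high-content imaging (CellEvent Green reagent) 24 h after dosing. MCF-7 cells grown in DMEM with 10% FBS received an eight-point concentration series; fits were bidirectional versus DMSO.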

[8] = CCTE_Harrill_HTTr_Apoptosis_PRF_DMEM_6hr: (Pilot) CCTE's 6-hour Apoptosis Assessment for the High-Throughput Transcriptomics (HTTr) Platform, in MCF-7 cells cultured phenol red-free DMEM + 10% charcoal-stripped fetal bovine serum, Harrill Lab (AID 2283984; active = hit-call score of the fitted dose curve at least 0.9, where 1 is the maximum; inactive = score below 0.9)
Method in brief: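 Caspase-3/7 activity (CellEvent Green) read by high-content imaging 6 h after dosing, eight concentrations. Cells: MCF-7, phenol red-free DMEM with 10% charcoal-stripped serum. Curves fit both directions against DMSO.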

[9] = CCTE_Harrill_HTTr_Apoptosis_PRF_DMEM_24hr: (Pilot) CCTE's 24-hour Apoptosis Assessment for the High-Throughput Transcriptomics (HTTr) Platform, in MCF-7 cells cultured in phenol red-free DMEM + 10% charcoal-stripped fetal bovine serum, Harrill Lab (AID 2283986; active = hit-call score of the fitted dose curve at least 0.9, where 1 is the maximum; inactive = score below 0.9)
Method in brief: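 Eight concentrations tested for 24 h on MCF-7 grown in charcoal-stripped serum, phenol red-free DMEM. High content imaging of CellEvent Caspase 3/7 Green signal gives apoptosis read-out, fitted both ways relative to DMSO.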

Cc1ccc(N)cc1O
AC50 [1]: 37 µM (active) | outcome [2]: inactive | outcome [3]: inactive

CCCN(C1CCN(C(=O)C2CCNCC2)CC1)[C@@H]1CCc2ccc(OC)cc2C1
outcome [1]: inactive | outcome [2]: inactive | outcome [3]: inactive

CCOC(=O)c1ccc(C2CCC(NC[C@H](O)COc3ccc(O)c(NS(C)(=O)=O)c3)CC2)cc1 (some centres undefined)
AC50 (DIO1 (gene 1733)): 95 µM (active)

CCCCC(CC)COC(=O)c1ccc(C(=O)OCC(CC)CCCC)cc1 (centres undefined)
outcome [1]: inactive | outcome [2]: inactive

C1N2CN3CN1CN(C2)C3
outcome [2]: inactive

CC[C@H](C)C(=O)O[C@H]1C[C@@H](C)C=C2C=C[C@H](C)[C@H](CC[C@@H]3C[C@@H](O)CC(=O)O3)[C@H]21
outcome [4]: inactive | outcome [5]: inactive | outcome [6]: inactive | outcome [7]: inactive | outcome [8]: inactive | outcome [9]: inactive | AC50 (DIO1 (gene 1733)): 48.1 µM (active)

O=C(O)c1cc(N=Nc2ccc(S(=O)(=O)Nc3ccccn3)cc2)ccc1O
AC50 (DIO1 (gene 1733)): 27.3 µM (active)

O=C(O)c1cccc(N(Cc2cccnc2)c2ccc(OC(F)F)c(OC(F)F)c2)c1
AC50 [1]: 22.1 µM (active) | outcome [2]: inactive | outcome [3]: inactive

CCC(C)(C)C(=O)O[C@H]1C[C@@H](C)C=C2C=C[C@H](C)[C@H](CC[C@@H]3C[C@@H](O)CC(=O)O3)[C@H]21
outcome [4]: inactive | outcome [5]: inactive | outcome [6]: inactive | outcome [7]: inactive | outcome [8]: inactive | outcome [9]: inactive | AC50 (DIO1 (gene 1733)): 49 µM (active)

CCOc1cccc(-n2cc(C(=O)N3CCN(c4cc(C(=O)O)c5ccccc5c4)CC3)nc2-c2ccc(C)cc2)c1
AC50 (DIO1 (gene 1733)): 151 µM (active) | AC50 [1]: 78.4 µM (active) | outcome [3]: inactive

CNS(=O)(=O)c1cc(C(=O)N2CCC(CCN3C4CCC3CC(n3c(C)nc5ccccc53)C4)(c3cccc(F)c3)CC2)c(Cl)cc1F (centres undefined)
outcome [1]: inactive | outcome [3]: inactive

Oc1ccc2c(c1)-c1ccccc1C2
AC50 [1]: 12 µM (active) | AC50 [2]: 76.6 µM (active) | AC50 [3]: 7.43 µM (active)

CCNc1ccccc1
outcome [1]: inactive | outcome [2]: inactive | outcome [3]: inactive

CC1(C)C(=O)N(Br)C(=O)N1Br
outcome [1]: inactive | outcome [2]: inactive | outcome [3]: inactive

Cc1ccc(O)cc1
outcome [2]: inactive

CCCCCCc1ccc(O)cc1O
AC50 (DIO1 (gene 1733)): 128 µM (active) | AC50 [1]: 14.4 µM (active) | AC50 [2]: 14.2 µM (active) | outcome [3]: inactive

O=C(CCCCCCCCc1cccnc1)N1CCC(C=C(c2ccccc2)c2ccccc2)CC1
outcome [1]: inactive | outcome [3]: inactive

Nc1nc2ncc(CNc3ccc(C(=O)N[C@@H](CCC(=O)O)C(=O)O)cc3)nc2c(=O)[nH]1
outcome [1]: inactive

O=C(OC[C@H]1O[C@@H](OC(=O)c2cc(O)c(O)c(OC(=O)c3cc(O)c(O)c(O)c3)c2)[C@H](OC(=O)c2cc(O)c(O)c(OC(=O)c3cc(O)c(O)c(O)c3)c2)[C@@H](OC(=O)c2cc(O)c(O)c(OC(=O)c3cc(O)c(O)c(O)c3)c2)[C@@H]1OC(=O)c1cc(O)c(O)c(OC(=O)c2cc(O)c(O)c(O)c2)c1)c1cc(O)c(O)c(OC(=O)c2cc(O)c(O)c(O)c2)c1
AC50 (DIO1 (gene 1733)): 17.7 µM (active)

Fc1ccccc1[C@@H](F)COC1CCC(Nc2ncnc3[nH]ncc23)CC1 (some centres undefined)
AC50 [1]: 18.3 µM (active) | outcome [2]: inactive | outcome [3]: inactive

CN(C)c1ccc(N=NS(=O)(=O)O)cc1
outcome [1]: inactive | outcome [3]: inactive

CC(C)=CCCC(C)CCO (centres undefined)
outcome [1]: inactive | outcome [2]: inactive | outcome [3]: inactive
